Compound activity: PubChem, National Center for Advancing Translational Sciences (NCATS)
ALDH1A1 block = ALDH1A1 (human) enzyme inhibition | Potency, µM (highest dose often 75.3 µM), for inactives: at the highest dose activity, negative = inhibition, actives largely listed as inhibitors | AID 1030 | Purified ALDH1A1, NADH fluorescence, propionaldehyde substrate | hit rate 7.3% among 220,000 | P00352; active = well fitted inhibition curve with a large enough effect, not every such curve was filed as active; inconclusive = small, poorly fitted or top-dose-only effect, or another doubt; inactive = no such curve, though single readings can be large or run the other way;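 also: potency is read from the fitted curve at half-maximal effect; plate controls were no enzyme wells and a reference inhibitor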
IMPase inh = IMPase inhibition in cells | P97697 | AID 901 | CHO-M1 cells, IP1 accumulation, HTRF TR-FRET ratio | inhibition (IP1 accumulation), % at 46.1 µM | 120,000 tested, under 10 active; active = well fitted curve in the direction sought with a large enough effect in the signal ratio, not every such curve was filed as active; inconclusive = small, poorly fitted or top-dose-only effect, or a change in a side signal; inactive = no such curve, though single readings can be large or run the other way; the % refers to the signal ratio;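 also: cells stimulated with carbachol in lithium chloride buffer; plate controls were DMSO basal wells for no effect and reference inhibitor wells for full effect; higher means more IMPase inhibition seen as more IP1 and lower FRET ratio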
Target sequence (P97697 whole entry, looked up): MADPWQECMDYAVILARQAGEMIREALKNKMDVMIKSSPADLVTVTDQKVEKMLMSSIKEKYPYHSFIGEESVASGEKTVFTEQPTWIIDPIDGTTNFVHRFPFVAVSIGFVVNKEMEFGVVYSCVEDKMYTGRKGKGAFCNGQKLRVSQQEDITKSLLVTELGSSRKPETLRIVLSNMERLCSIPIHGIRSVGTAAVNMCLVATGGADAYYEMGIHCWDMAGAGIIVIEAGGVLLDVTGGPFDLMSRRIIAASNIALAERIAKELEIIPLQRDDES
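CHO-M1 cells (CHO stably expressing M1 receptor), compound up to 46 uM final, stimulated with carbachol (50 uM as added) in buffer with 50mM LiCl, pH 7.4, 30 min at 37C. Cytosolic IP1 read by TR-FRET; AC50 from Hill fits.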
HPGD inh = blocks human HPGD enzyme activity; Potency, µM, for inactives: top-dose activity change, negative = inhibition, most hits filed as inhibitors; AID 894; P15428; hit rate 4.3% among 150,000; purified HPGD, NADH fluorescence kinetic, PGE2 substrate; active = well fitted inhibition curve with a large enough effect, not every such curve was filed as active; inconclusive = small, poorly fitted or top-dose-only effect, or another doubt; inactive = no such curve, though single readings can be large or run the other way; also: potency is read from the fitted curve at half-maximal effect
Target sequence (P15428 whole entry, looked up): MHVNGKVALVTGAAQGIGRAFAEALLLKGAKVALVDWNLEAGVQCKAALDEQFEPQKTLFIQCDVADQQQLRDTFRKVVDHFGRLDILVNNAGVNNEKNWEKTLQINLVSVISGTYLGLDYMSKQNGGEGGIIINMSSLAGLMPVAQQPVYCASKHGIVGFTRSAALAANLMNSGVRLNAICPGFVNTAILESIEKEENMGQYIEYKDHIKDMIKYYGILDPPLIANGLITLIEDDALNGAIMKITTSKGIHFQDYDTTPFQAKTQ
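20 nM HPGD preincubated 15 min at room temperature with compound in 50 mM Tris-HCl pH 8, 0.01% Tween 20. Started with 1 mM NAD+ and 30 uM prostaglandin E2; NADH fluorescence (360/450 nm) read 5 times over 30-s intervals, last minus first.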
12-hLO inh = inhibitors of human 12-lipoxygenase (ALOX12); hit rate 0.12% among 150,000; Potency, µM (series often up to 57.1 µM), for inactives: at the highest dose activity change, negative = inhibition, hits mostly inhibitors; purified 12-hLO, xylenol orange hydroperoxide absorbance; AID 1452; also: potency is read from the fitted curve at half-maximal effect; nearly all actives have a fitted effect of over 55% in size
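Lipoxygenase turnover measured by absorbance at 573 and 405 nm after Fe-XO development. Human 12hLO 150 nM, arachidonate 40 uM, pH 7.0 Hepes buffer with detergent; 15 min compound preincubation, 30 min reaction.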
NPSR antag = antagonists of human neuropeptide S receptor cAMP signaling. hit rate 1% among 220,000. Potency, µM (series often up to 38.3 µM), for the others: at the highest dose activity change, negative = inhibition, actives largely listed as inhibitors. CHO-NPSR cells, cAMP TR-FRET, antagonist mode. Q6W5P4; also: potency is read from the fitted curve at half-maximal effect; nearly all actives have a fitted effect of over 50% in size
IMPase Li cell = IMPase inhibition in cells with lithium potentiation | AID 1457 | hit rate 0.35% among 210,000 | Potency, µM (highest dose often 59.4 µM), without a hit: at the highest dose activity, negative = IMPase inhibition, actives largely listed as inhibitors | CHO-M1 cells, IP1 TR-FRET (IP-One), carbachol + lithium;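 also: IP1 builds up when IMPase is blocked and the TR-FRET signal falls; potency is read from the fitted curve at half-maximal effect; plate controls were basal vehicle for no effect and high inhibitor control for full effect; nearly all actives have a fitted effect of over 50% in size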
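Readout is a homogeneous TR-FRET IP1 immunoassay (Ex 320, Em 665 and 620), where raised cytosolic IP1 lowers signal. Cells were CHO-M1 treated 30 min at 37C with test compounds plus a little lithium; AC50 values came from Hill-equation fitting.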
The depositor's hits bear a star; i = inactive; ? = inconclusive; nt = no result given; [ ] = another dose, or the depositor's remark. Only some compounds are listed: those with a hit (about 8.9% of all), similar ones and a draw of the others. Unless noted, calls follow the shape of the dose curve; as a rule, active = well fitted curve in the direction sought with a large enough effect; inconclusive = small, poorly fitted or top-dose-only effect, or another doubt; inactive = no such curve, though single readings can be large; an effect the other way counts as inactive or inconclusive. Unless noted, % is scaled to controls: 0 for no effect and ±100 for the full control effect.

SMILES | ALDH1A1 block | IMPase inh | HPGD inh | 12-hLO inh | NPSR antag | IMPase Li cell
O=C(CSc1cccs1)Nc1cccc2ccccc12 | 28% | 7 | -8% | -3% | 6%[46.1 µM] | -2%
CCOC(=O)c1cc(-c2cccc([N+](=O)[O-])c2)nc2[nH]c(=O)[nH]c(=O)c12 | 14µM* | nt | nt | nt | -7% | 0%
O=C1/C(=C/c2cccnc2)Oc2cc(OS(=O)(=O)c3ccccc3)ccc21 | 3.2µM* | 7 | ? | -7% | -15%[46.1 µM] | 46%[38.3 µM]
O=C(CC1COc2ccccc2O1)NC1CCCCC1 (stereo unspecified) | 2% | 8 | -24% | -1% | -14%[46.1 µM] | 26%[38.3 µM]
CCOC(=O)COn1c(=O)c(-c2ccc(OC)c(OC)c2)[n+]([O-])c2ccccc21 | 35µM* | 6 | -25% | -10% | 6%[46.1 µM] | 3%
COCCNC(=O)c1cc(-c2cccnc2)nc2ccc(Br)cc12 | 10% | -19 | -15% | 7% | 5%[46.1 µM] | 11µM*
O=C(CSc1nc2ccccc2o1)Nc1ccccc1 | 6% | -4 | -13% | -4% | -1%[46.1 µM] | 18%[38.3 µM]
Cc1ccc(OCC(=O)N2CCN(c3nnc(-c4ccc(C)cc4)c4ccccc34)CC2)cc1 | 14µM* | 6 | -16% | -6% | ? | 29%[38.3 µM]
O=C(O)c1ccc(CNc2ccccc2C(=O)O)cc1 | ? | -5 | ? | 5% | -4%[46.1 µM] | 10µM*
Cc1cc(OC(C)C)c2c(-c3ccccc3)cc(=O)oc2c1 | ? | 2 | ? | 1% | -20%[46.1 µM] | 29%[38.3 µM]
Cc1nc2c3ccccc3nc(SCC(=O)N3CC(C)CC(C)C3)n2n1 (stereo unspecified) | 7.1µM* | 9 | ? | 0% | -12%[46.1 µM] | -10%[38.3 µM]
CCCCCC(=O)N1CCN(CCN=CC2=C(O)CC(c3ccc(OC)c(OC)c3)CC2=O)CC1 (stereo unspecified) | 22µM* | 4 | -3% | 1% | -15%[46.1 µM] | 40%[38.3 µM]
Cc1ccc(-c2[nH]nc3c2C(C)C(C#N)=C(N)O3)cc1 (stereo unspecified) | 13% | nt | -11% | -1% | 3% | 2%
CC(C)CC(=O)NC(=S)Nc1ccc(S(=O)(=O)N2CCCC2)cc1 | ? | nt | nt | nt | -57% | 23%
COC(=O)c1c(NC(=O)CC2SC(N)=NC2=O)sc2c1CCCC2 (stereo unspecified) | 25µM* | -13 | -15% | 1% | -11%[46.1 µM] | 4%
Cc1nc2cc(C(=O)NCc3cccnc3)ccc2n1-c1ccc(F)cc1F | 2% | nt | nt | nt | 12% | -4%
CCOc1ccccc1N=CC1=C(O)CC(c2ccccc2)CC1=O (stereo unspecified) | ? | nt | nt | nt | -52% | 11%
CCN(C(=O)COc1cc(=O)n(CC)c2ccccc12)c1cccc(Cl)c1 | 6.3µM* | 13 | -3% | -7% | -11%[46.1 µM] | 16%[38.3 µM]
CC(C)NC(=S)N1CCN(Cc2ccc3c(c2)OCO3)CC1 | 22µM* | nt | nt | nt | 6% | 26%
Cc1ccc(CONC(=O)c2ccccc2)cc1 | nt | nt | nt | nt | 13% | nt
CC(C)(C)OC(=O)N[C@@H](Cc1ccccc1)c1nnc(S(=O)(=O)Cc2cccc(F)c2)o1 | ? | 14 | 4µM* | -13% | ? | 2%[38.3 µM]
CC(C)NC(=O)CCn1c(=S)oc2ccccc21 | 1% | nt | nt | nt | 14% | -2%
COc1ccc(C(=O)Nc2cc(=O)n(C)c(=O)n2C)cc1OC | 2% | -8 | -17% | 4% | -8%[46.1 µM] | 8%
Nc1nnc(-c2ccc(F)cc2)s1 | -9% | 0 | -17% | -8% | -9%[46.1 µM] | -6%[38.3 µM]
CC1CCCN(C(=O)c2ccc3c(=O)n(C4CCCC4)c(=S)[nH]c3c2)C1 (stereo unspecified) | 3.5µM* | nt | nt | nt | ? | 16%
SMILES | ALDH1A1 block | IMPase inh | HPGD inh | 12-hLO inh | NPSR antag | IMPase Li cell
Cc1ccc(OCC(=O)c2ccc3c(c2)CCCC3)cc1C | -1% | -1 | 32µM* | -5% | -17%[46.1 µM] | 9%[38.3 µM]
CCOC(=O)c1cnn(-c2cc(C(C)(C)C)nc3c(-c4ccccc4)c(C)nn23)c1N | 9% | 2 | -5% | 3% | -11%[46.1 µM] | 10%[38.3 µM]
CC1Cc2ccccc2N1C(=O)COc1nc2ccccc2nc1N1CCOCC1 (stereo unspecified) | ? | ? | -9% | -3% | -27%[46.1 µM] | 25µM*
CCN1/C(=C/c2ccc3ccccc3[n+]2CC)C=Cc2ccccc21 | ? | 32 | -10% | 0% | 7.9µM* | 56%[38.3 µM]
OC1(c2cccc(C(F)(F)F)c2)CCN(c2ncnc3c2[nH]c2ccc(F)cc23)CC1 | ? | 3 | ? | 18µM* | 13µM* | -17%[38.3 µM]
CC(=O)/C=C/c1ccc(C)o1 | ? | nt | nt | nt | 18% | -2%
O=C(NN=C1CCCC1)c1sc2ccccc2c1Cl | 16µM* | nt | nt | nt | 16% | -2%
O=C(NCc1cccs1)c1ccccc1[N+](=O)[O-] | 8% | nt | 13µM* | 1% | 11% | 2%
Cc1nc(SCC(=O)Nc2ccc(Br)cc2)[nH]c(=O)c1Cc1ccccc1 | nt | -8 | nt | nt | nt | nt
NC(=O)c1c(NC(=O)c2ccncc2)sc2c1CCCC2 | ? | nt | nt | nt | 8% | 12%
N#C/C(=C\c1ccc(O)c(O)c1)C(=O)NCCc1ccccc1 | ? | 16 | 25µM* | ? | -19%[46.1 µM] | 41%
O=C(O)/C=C/C(=O)Nc1ccc(O)cc1 | -3% | nt | nt | nt | -14% | nt
CCn1c(SCc2ccc(C(=O)OC)o2)nc2sc3c(c2c1=O)CCCC3 | -7% | -1 | -10% | 4% | -21%[46.1 µM] | 32%[38.3 µM]
COc1cccc(OC)c1C(=O)N1CCN(c2ccccn2)CC1 | ? | -7 | ? | -1% | 0%[46.1 µM] | -1%[38.3 µM]
CCC(=O)c1ccc(OCC(=O)c2ccc3c(c2)NC(=O)CO3)cc1 | 4% | nt | nt | nt | 33% | nt
